CXXC DNA block: MLL CXXC-DNA interaction inhibition | Potency, µM (series often up to 115 µM), actives largely listed as inhibitors | 290,000 compounds, 0.037% hits | MLL-CXXC / FITC-HOXA9 DNA fluorescence polarization; active means well fitted inhibition curve with a large enough effect in the polarisation, with a control signal flat, not every such curve was filed as active; inconclusive means small, poorly fitted or top-dose-only effect, or effect the other way, or a change in a side signal; inactive means no such curve, though single readings can be large or run the other way; the % refers to the polarisation
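Fluorescence polarization: 7 uM MLL-CXXC (stock) preincubated 5 min with compounds, then 50 nM fluorescein-HOX-A9 DNA (stock) added; 30 min ambient. Buffer 50 mM Tris-HCl pH 7.5, 50 mM NaCl, 1 mM DTT, 0.05% BSA.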
Menin-MLL FL inh: menin-MLL binding inhibition, fluorescein peptide; FP activity change, % at 61.4 µM; Fluorescence polarization, fluorescein-MLL peptide displacement from menin; 290,000 tested, under 10 active; AID 1766; active means well fitted curve in the direction sought with a large enough effect in the polarisation, not every such curve was filed as active; inconclusive means small, poorly fitted or top-dose-only effect, or effect the other way, or a change in a side signal; inactive means no such curve, though single readings can be large or run the other way; the % refers to the polarisation
PINK1 modulator: PINK1 expression modulation | AID 624263 | 410,000 compounds, 0.2% hits | Potency, µM (highest dose often 76.6 µM), hits mostly activators | PINK1 immunofluorescence, high-content cytometry, 24 h; active means well fitted activation curve with a large enough effect; inconclusive means small, poorly fitted or top-dose-only effect; cell line not stated here; further: nearly all actives have a fitted effect of over 65% in size
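Decision-based qHTS: stable cells, 24 h exposure to five compound concentrations, CCCP as control. Fixed cells stained for PINK1 plus nuclear, mitochondrial and cell markers, cytometer read.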
ClpP mod: qHTS Assay for Activators of ClpP; ATP-dependent Clp protease proteolytic subunit (Bacillus subtilis (strain 168)), P80244; Potency, µM (titrated, usually from 57.5 µM); purified B. subtilis ClpP, FRET peptide cleavage, 20 min; 340,000 compounds, 1.9% hits; active means well fitted falling curve with a large enough effect; inconclusive means small, poorly fitted or top-dose-only effect; inactive means no such curve, though single readings can be large or run the other way; further: the source files actives as falling curves though it sought activators and does not explain the sign; nearly all actives have a fitted effect of over 65% in size
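Buffer: 100 mM Tris/HCl pH8, 100 mM KCl, 0.05% low protease BSA, 2.5% glycerol, 0.01% Tween-20. ClpP 10 microg/mL final; 20 min RT; delta FRET normalized to ADEP and DMSO controls.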
Menin MLL FP TR: inhibitors of human menin-MLL interaction, mutant MLL peptide; Potency, µM (titrated, usually from 61.6 µM), most hits filed as inhibitors; 270,000 compounds, 0.23% hits; Menin + Texas Red MLL mutant peptide, fluorescence polarization; active means well fitted inhibition curve with a large enough effect in the polarisation, with a control signal flat, not every such curve was filed as active; inconclusive means small, poorly fitted or top-dose-only effect, or effect the other way, or a change in a side signal; inactive means no such curve, though single readings can be large or run the other way; the % refers to the polarisation
Target sequence (O00255 whole entry, looked up): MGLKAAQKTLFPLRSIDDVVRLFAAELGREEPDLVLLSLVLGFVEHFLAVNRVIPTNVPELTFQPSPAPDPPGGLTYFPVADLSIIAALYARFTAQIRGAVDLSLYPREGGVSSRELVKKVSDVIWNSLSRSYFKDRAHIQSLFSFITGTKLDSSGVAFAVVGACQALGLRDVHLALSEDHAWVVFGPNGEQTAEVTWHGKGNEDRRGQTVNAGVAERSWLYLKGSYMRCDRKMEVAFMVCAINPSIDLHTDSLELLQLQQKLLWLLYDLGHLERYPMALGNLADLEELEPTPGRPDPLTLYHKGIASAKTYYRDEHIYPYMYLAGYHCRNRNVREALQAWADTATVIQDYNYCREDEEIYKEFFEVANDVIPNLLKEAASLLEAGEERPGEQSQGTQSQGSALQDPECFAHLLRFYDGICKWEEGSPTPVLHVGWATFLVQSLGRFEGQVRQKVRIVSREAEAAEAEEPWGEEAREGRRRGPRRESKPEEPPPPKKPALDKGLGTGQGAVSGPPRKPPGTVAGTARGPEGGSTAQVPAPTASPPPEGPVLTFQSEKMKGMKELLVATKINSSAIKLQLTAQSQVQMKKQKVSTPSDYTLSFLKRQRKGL
Epigenetic reg: regulators of epigenetic silencing causing reporter derepression in mouse cells; murine LDR cells, GFP reporter derepression, 30 h; Potency, µM (series often up to 53.9 µM), most hits filed as activators; 280,000 compounds, 0.2% hits; AID 1865; active means well fitted activation curve with a large enough effect; inconclusive means small, poorly fitted or top-dose-only effect; further: nearly all actives have a fitted effect of over 60% in size
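GFP-positive cell count by laser-scanning cytometry (objects 20–120 um) after 30 h, 37 C compound exposure of murine LDR cells; reporter is CMV-GFP integrated at a silenced locus, inducible by HDAC or DNMT inhibitors.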
Of the large screens only hits and unclear results are named; the others gave an inactive call. An excerpt weighted towards active compounds, which were near 1.9% of everything screened.

COc1ccc2oc(C(=O)OCC(=O)N3CCCC(C)C3)c(C)c2c1 (configuration not stated)	ClpP mod 14µM (no result: CXXC DNA block, Menin-MLL FL inh, Menin MLL FP TR, Epigenetic reg)
O=C1CC[C@@H](OCc2ccccc2)CCN1CC[C@H](Sc1ccccc1)c1ccccc1	PINK1 modulator inconclusive, Menin MLL FP TR inconclusive (no result: Epigenetic reg)
Cc1c2cnn(CC(=O)Nc3c(F)c(F)cc(F)c3F)c(=O)c2c(C)n1Cc1ccccc1F	Menin-MLL FL inh inconclusive, Menin MLL FP TR 12.6µM (no result: ClpP mod)
O=[N+]([O-])c1cc([N+](=O)[O-])c2oc(-c3ccccc3)c(Br)c2c1O	PINK1 modulator 35µM, Menin MLL FP TR inconclusive (no result: ClpP mod, Epigenetic reg)
CCOC(=O)c1[nH]c2ccc(OC)cc2c1NC(=O)CCN1CCSCC1	ClpP mod 13µM
CCC1(c2ccc(F)cc2)NC(=O)N(CC(=O)Nc2ccc(-c3nc4ccc(C)cc4s3)cc2)C1=O (configuration not stated)	ClpP mod 7.94µM
CC[n+]1c(/C=C/N(C)c2ccccc2)oc2ccc(Cl)cc21	Menin MLL FP TR inconclusive
COc1cc2c3nnc(-c4ccccc4)c-3cn(Cc3ccccc3F)c2cc1OC	Menin-MLL FL inh inconclusive, PINK1 modulator inconclusive, Menin MLL FP TR 13µM, Epigenetic reg inconclusive (no result: ClpP mod)
CCc1ccccc1Nc1nn2c(=O)c3ccc(C(=O)NC4CCC(C)CC4)cc3nc2s1 (configuration not stated)	none (no result: CXXC DNA block, Menin-MLL FL inh, Menin MLL FP TR)
Cc1cc(C)cc(OCC(=O)Nc2cccc(-c3nnc(-c4ccco4)o3)c2)c1	ClpP mod 31.6µM
O=c1c(O)c(-c2ccccc2)oc2cccc(O)c12	Menin MLL FP TR inconclusive (no result: CXXC DNA block, ClpP mod)
O=C(Nc1ccc(Cl)cc1Cl)c1cnn2c1NC(=C1CC1)C=C2C(F)F	none (no result: CXXC DNA block, Menin-MLL FL inh, Menin MLL FP TR, Epigenetic reg)
O=c1ccn(Cc2ccccc2)c(SCc2ccccc2)n1	ClpP mod 16µM (no result: CXXC DNA block, Menin-MLL FL inh, Menin MLL FP TR, Epigenetic reg)
CC1CCN(S(=O)(=O)c2ccc(NC(=O)C3CSC4(C)CCC(=O)N34)cc2)CC1 (configuration not stated)	ClpP mod 28µM (no result: CXXC DNA block, Menin-MLL FL inh, Menin MLL FP TR, Epigenetic reg)
Cc1ccc(NC(=O)Cn2nnc(C(=O)NCc3ccc4c(c3)OCO4)c2N)cc1Cl	PINK1 modulator inconclusive (no result: CXXC DNA block, Menin-MLL FL inh, Menin MLL FP TR)
O=C(CCN1C(=O)C2C3C=CC(C3)C2C1=O)NCc1cccnc1 (configuration not stated)	ClpP mod 13µM
CCOc1ccc(S(=O)(=O)N2CCCCC2)cc1NC(=O)Cc1cccs1	none (no result: CXXC DNA block, Menin-MLL FL inh, Menin MLL FP TR, Epigenetic reg)
Clc1cccc[n+]1CCCCCC[n+]1ccccc1Cl	none (no result: CXXC DNA block, Menin-MLL FL inh, PINK1 modulator, Menin MLL FP TR, Epigenetic reg)
NNC(=O)c1ccc(C(=O)N(c2ccccc2)c2ccccc2)cc1	none (no result: CXXC DNA block, Menin-MLL FL inh, Menin MLL FP TR, Epigenetic reg)
Nn1c(SCC(=O)N2CCCCC2)nnc1-c1ccncc1	ClpP mod 28µM
CCCCCCCCCCCCCCCCn1cc[n+](Cc2ccccc2)c1C	Menin MLL FP TR 22µM (no result: CXXC DNA block, PINK1 modulator, ClpP mod, Epigenetic reg)
O=C(O)/C=C/c1ccc2c(c1)S(=O)(=O)N(C1CCCC1)[C@H]2CC(=O)O	none (no result: CXXC DNA block, Menin-MLL FL inh, PINK1 modulator, Menin MLL FP TR, Epigenetic reg)
COc1ccc(S(=O)(=O)N2CCOCC2)cc1NC(=O)c1ccncc1	none (no result: CXXC DNA block, Menin-MLL FL inh, Menin MLL FP TR, Epigenetic reg)
COc1ccc(C(=O)NCC(=O)NCc2ccncc2)cc1	none (no result: CXXC DNA block, Menin-MLL FL inh, Menin MLL FP TR, Epigenetic reg)
CCN1/C(=C/C=C/c2oc3ccc4ccccc4c3[n+]2CC)Oc2ccc3ccccc3c21	CXXC DNA block inconclusive, Menin-MLL FL inh inconclusive, PINK1 modulator inconclusive, Menin MLL FP TR inconclusive, Epigenetic reg 0.126µM (no result: ClpP mod)
CCOC(=O)c1ccc(NC(=O)CCS(=O)(=O)c2ccc(Br)s2)cc1	ClpP mod 32µM (no result: Menin MLL FP TR)
CCC1Cc2c(nc(N)c3c(N)nc(N4CCCCC4)c(C#N)c23)O1 (configuration not stated)	none (no result: ClpP mod)
O=C(c1cccs1)N1N=C(c2ccccc2)CC1c1ccccc1O (configuration not stated)	Menin MLL FP TR 18µM (no result: ClpP mod)
CCCCCn1c2c(c(=N)c3ccccc31)CCC2	none (no result: ClpP mod, Menin MLL FP TR)
CCc1nnc(NC(=O)CSc2nc3cc4c(cc3cc2CC)OCCO4)s1	PINK1 modulator 11µM
CC(=O)Nc1nonc1-c1nc2ccccc2n1Cc1ccccc1Br	ClpP mod 25µM (no result: CXXC DNA block, Menin-MLL FL inh, Menin MLL FP TR)

Source: PubChem (National Center for Advancing Translational Sciences (NCATS))
